HSF1 inh = HSF1 inhibition; NIH3T3-HGL HSE-luciferase, MG132-induced, luminescence 8 h; stronger effect = lower value; activity change, negative = inhibition, % at 7.5 µM (by protocol); 300,000 compounds, 0.77% hits; AID 2098;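 active = more than half of replicate wells show activity change below -50%, luminescence cut by over half; inconclusive = some wells, but at most half, below -50%; inactive = no replicate well below -50%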;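 note: luciferase reports HSF-1 transcriptional activity via heat shock element; 0% = median of DMSO wells and -100% = zero luminescence signal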
AHR act = human AHR activation; P35869; AHR-responsive luciferase reporter cells, luminescence; activation, % at 5 µM; 320,000 compounds, 2.5% hits; AID 2796; in the data active = activation above about 47%;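 note: 0% = vehicle wells and 100% = reference agonist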
Target sequence (P35869 whole entry, looked up): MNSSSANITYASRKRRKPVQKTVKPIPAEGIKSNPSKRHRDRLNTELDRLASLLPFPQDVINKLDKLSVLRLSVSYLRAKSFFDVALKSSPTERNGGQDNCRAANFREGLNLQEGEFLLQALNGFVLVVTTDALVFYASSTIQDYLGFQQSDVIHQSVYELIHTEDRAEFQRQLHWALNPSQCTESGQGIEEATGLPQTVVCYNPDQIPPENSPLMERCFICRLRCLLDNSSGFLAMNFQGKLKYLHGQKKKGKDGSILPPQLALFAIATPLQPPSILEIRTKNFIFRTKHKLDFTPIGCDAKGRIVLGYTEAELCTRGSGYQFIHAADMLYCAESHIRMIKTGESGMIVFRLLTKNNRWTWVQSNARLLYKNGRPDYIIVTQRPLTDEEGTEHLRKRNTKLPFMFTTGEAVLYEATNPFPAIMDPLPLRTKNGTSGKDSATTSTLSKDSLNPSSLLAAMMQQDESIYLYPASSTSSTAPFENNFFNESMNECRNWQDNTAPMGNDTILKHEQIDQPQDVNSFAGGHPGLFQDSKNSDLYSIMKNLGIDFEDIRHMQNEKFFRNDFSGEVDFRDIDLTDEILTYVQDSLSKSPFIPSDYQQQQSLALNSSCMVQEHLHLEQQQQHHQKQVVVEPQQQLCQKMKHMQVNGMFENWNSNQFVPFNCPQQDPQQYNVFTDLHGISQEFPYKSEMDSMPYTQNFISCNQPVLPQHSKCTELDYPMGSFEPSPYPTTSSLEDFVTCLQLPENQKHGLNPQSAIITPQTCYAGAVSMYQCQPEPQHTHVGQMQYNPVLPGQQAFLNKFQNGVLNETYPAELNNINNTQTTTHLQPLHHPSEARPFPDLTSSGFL
GAA850 FXN act = increases GAA850 frataxin promoter reporter activity; HEK293 lucGAA850 FXN promoter luciferase reporter, 24 h; percent of 10 µM SAHA response; 360,000 compounds, 0.56% hits; activation, % at 6 µM;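 active = activation above the average of all compounds screened plus 3 SD, cutoff fixed separately per campaign, cut at about 7.5% in these data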;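 note: 0% = DMSO wells and 100% = 10 µM SAHA wells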
HSF1 activator = increases HSF-1 driven luciferase reporter signal; NIH3T3-HGL HSF-1 luciferase reporter, MG132, 8 h; 100% = twice DMSO control signal; activation, % at 9 µM; 300,000 compounds, 1.7% hits; AID 504408;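 active = mean replicate activation of at least 50% with a set share of replicates each reaching 50%; inconclusive = only one of those two conditions met; inactive = mean below 50% and too few replicates reaching it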;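 note: 0% = median of the neutral control wells and 100% = twice that signal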
* hit, by the source's call; ? = inconclusive; nt = no result shown. Only some compounds are listed: those with a hit (about 4.6% of all), similar ones and a draw of the others.

SMILES | HSF1 inh | AHR act | GAA850 FXN act | HSF1 activator
Nc1ncnc2c1ncn2C1O[C@H](CO)[C@@H](O)[C@@H]1O (some centres not stated) | nt | 1 | 0 | nt
CN1C[C@@H]2C[C@@H](C3=Cc4cc(Cl)ccc4OC3)N3CCC[C@@]23C1=O | nt | 1 | 2 | nt
COc1cc2c(cc1OC)CN(Cc1cc(=O)oc3c(C)c(C)ccc13)CC2 | 13 | 22 | 0 | 58*
CCc1ccccc1NCc1cc(=O)oc2cc(C)ccc12 | 11 | 11 | 4 | 21
Cc1cccn2c(=O)c3cc(C(=O)NC4CCCC4)c(=N)n(CC4CCCO4)c3nc12 (configuration not stated) | -8 | 55* | 2 | 8
Cc1ccc(NS(=O)(=O)c2ccc(Cl)s2)nc1 | 0 | -1 | 2 | 5
COCCOC(=O)C1=C(C)NC(C)=C(C(=O)OCCOC)C1/C=C/c1ccccc1OC | 47 | 25 | 1 | 77*
COc1ccc(-c2[nH]ncc2/C=N\NC(=O)c2ccc(Br)o2)cc1OC | 0 | 60* | 4 | 9
CN(C)CCOC(=O)/C(=C/c1cn(C)c2ccccc12)NC(=O)c1ccccc1 | -7 | 63* | 0 | -2
O=c1[nH]c(/C=C/c2ccc(Br)cc2)nc2c1cnn2-c1ccccc1 | 0 | 54* | nt | -9
Oc1[nH]c2ccccc2c1C1=NCCCC1 | -10 | 34 | 1 | -7
Cc1c(NC(=O)c2ccc(C(C)(C)C)cc2)cccc1[N+](=O)[O-] | 41 | 1 | 4 | 72*
CCc1ccc(S(=O)(=O)c2n[nH]n3c2nc(=O)c2ccccc23)cc1 | 0 | 1 | -1 | 2
Cc1c(NC(=O)c2ccc(Cl)nc2)cccc1-c1nc2cccnc2s1 | -9 | 18 | 1 | 1
CCn1cc(-c2ccccc2)c(C(=O)O)c1-c1ccc(OC)cc1 | -7 | 58* | 0 | -8
CN1C(=O)C(C)(C)c2cc(S(=O)(=O)N3CCCCCC3)ccc21 | -3 | -1 | 0 | -5
NC(=NCc1ccccc1)NC(=O)c1nc(Cl)c(N)nc1N | 5 | 69* | 1 | 4
Cc1ccc(/C=N/N2CCN(Cc3ccccc3)CC2)o1 | -1 | -3 | 2 | 4
CCCCC(CC)C(=O)Nc1cc(C(=O)NCc2ccc(C)cc2)ccc1N1CCC2(CC1)CC(c1ccccc1)=NO2 (configuration not stated) | 0 | 2 | 2 | -7
CC(C)c1ccc(/C=N/NC(=O)CCNC(=O)c2ccccc2)cc1 | 11 | 11 | 2 | 22
Cc1ccc(C23OCCN2CCn2nc4ccccc4c23)cc1 (configuration not stated) | nt | 3 | 2 | nt
c1csc(-c2cn3ccc4ccccc4c3n2)c1 | 26 | 57* | 5 | ?
COc1ccc(/C=C/C(=O)c2cc(Br)ccc2OC(=O)c2ccco2)cc1OC | 15 | -2 | 3 | 18
O=C(Nc1ccc(O)cc1)C1CCCO1 (configuration not stated) | -5 | 2 | 4 | 5
CCOC(=O)c1sc2c(c1C)C(c1cccs1)C1=C(CCCC1=O)N2 (configuration not stated) | 28 | 0 | 0 | 79*
SMILES | HSF1 inh | AHR act | GAA850 FXN act | HSF1 activator
CCNC(=S)/N=C(\N)Nc1nc(C)c2cc(C)ccc2n1 | 24 | 77* | 7 | 45
CC1CC(C)CN(C(=O)c2ccc(CSc3nc4ccncc4[nH]3)cc2)C1 (configuration not stated) | -67* | 0 | 0 | -73
c1ccc(CNc2nc(-c3ccccc3)nc3ccccc23)cc1 | 12 | -1 | 2 | 26
CC1(C)CNC(=O)c2sc(NC(=O)c3ccccc3)nc2C1 | 12 | 22 | 6 | 34
O=C(NNC(=O)c1ccccc1O)c1cc2ccccc2o1 | 11 | 68* | 2 | 15
Cc1cc(C(=O)CSc2nnc3ccccn23)c(C)n1-c1ccccc1 | -81* | -8 | -12 | -85
CC1CCCN(C(=O)c2ccccc2OC2CCN(S(C)(=O)=O)CC2)C1 (configuration not stated) | 23 | -1 | 0 | 64*
Cc1ccc(-c2nc3cnccn3c2Nc2ccc3c(c2)OCO3)o1 | 3 | 53* | 3 | 19
C/C(=N\Nc1nc2ccccc2[nH]1)c1ccc(Cl)s1 | 10 | 73* | 3 | 6
Cc1ccc2c(c1)CCCN2C(=O)CSc1ccccc1 | 5 | 2 | 4 | 25
CCOc1ccccc1NC(=O)c1ccc2ccccc2c1 | 11 | 67* | 2 | 20
O=S1(=O)N=C(Nc2nc3c(s2)CCCC3)c2ccccc21 | nt | 57* | 6 | nt
COC(=O)c1cc(C(C)=O)c(C)[nH]c1=O | -5 | -1 | 1 | 2
COc1cc(C(=O)NC2CCN(Cc3nnnn3Cc3cccs3)CC2)cc(OC)c1OC | -68* | -4 | -2 | -75
c1ccc2c3c([nH]c2c1)-c1[nH]ncc1CC3 | 4 | 29 | -3 | 2
CCOCCn1c(COc2ccc(C)cc2)nc2ccccc21 | 47 | 10 | 6 | 76*
Cn1nnc(-c2ccc(OCc3ccccc3F)cc2)n1 | 23 | -8 | 7 | 56*
NCC(c1ccccc1Cl)c1c[nH]c2ccccc12 (configuration not stated) | 0 | 57* | 0 | 10
Clc1ccc(CCNc2nc3ccccc3n3nnnc23)cc1 | 26 | 5 | 2 | 51*
CC(=O)N1c2ccccc2C2(C)C(C1(C)C)C2(Cl)Cl (configuration not stated) | -6 | 1 | 0 | -2
N/C(=N\OC(=O)c1cccc2ccccc12)c1ccccn1 | -4 | 61* | 1 | 3
CCOC(=O)c1ccc(NC(=O)C2CC3CCC2C3)cc1 (configuration not stated) | 35 | -2 | 7 | 64*
CCOc1ccc(S(=O)(=O)N2CCN(C(=O)c3ccc(C)c(S(=O)(=O)N4CCOCC4)c3)CC2)cc1 | nt | 2 | -2 | nt
CCN(CC)C(=O)c1cc2c(=O)n3cccc(C)c3nc2s1 | 1 | 47* | 2 | 2
CCOC(=O)c1c(C)n(C)c2ccc(O)c(CN3CCC(C)CC3)c12 | 4 | 15 | -2 | -2
SMILES | HSF1 inh | AHR act | GAA850 FXN act | HSF1 activator
Cc1nnc(C)n1N1C(=O)c2cccc3cccc(c23)C1=O | -5 | 0 | 1 | -7
COc1ccc(NC(=O)C(c2ccc(OC)cc2)N(C)C(=O)Cc2cccs2)cc1 (configuration not stated) | -9 | 1 | -1 | -6
Cc1nc2nc(-c3cccs3)[nH]c2cc1Br | 29 | 58* | 3 | 63*
O=C(COC(=O)c1ccc(OC(F)(F)F)cc1)Nc1ncccn1 | nt | 0 | 1 | nt
CCOc1cc(/C=C2\SC(=O)N=C2N)ccc1O | 0 | 48* | 0 | -16
COc1ccc(-c2cn(-c3ccccc3)nc2CO)cc1 | -89* | 8 | 3 | -91
Cc1ccc(-c2csc(/C(C#N)=C(\O)CCl)n2)cc1 | 22 | nt | 1 | 27
CC1=NN(c2ccc(Cl)cc2)C(=O)C1C(c1cccc(O)c1)c1c(C)[nH]n(-c2ccc(Cl)cc2)c1=O (configuration not stated) | -3 | 67* | 2 | -11
COc1cc(C(=O)Nc2ccccc2N2CCCCC2)cc(OC)c1OC | -2 | 8 | -1 | 1
CCNC1CCS(=O)(=O)C1 (configuration not stated) | -7 | -2 | 0 | -2

Screening results deposited in PubChem BioAssay by several laboratories.
